# Reference: PubChem BioAssay
# Active and inactive are the calls of the source.
# Assays:
# [1] = target: Albumin (Bos taurus) (UniProt P02769); assay: bovine serum albumin binders on microarray, profiling panel, artefact control for SMM control protein annotation, biochemical, small-molecule microarray, Alexa647 label, 635/667 nm fluorescence (AID 1118); details: BSA-A647 binding, fluorescence 635 nm, higher = more signal;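 further: score merges 667 nm emission intensity and signal-to-noise per printed compound spot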
# Chain of Albumin (Bos taurus) (P02769 whole entry, looked up): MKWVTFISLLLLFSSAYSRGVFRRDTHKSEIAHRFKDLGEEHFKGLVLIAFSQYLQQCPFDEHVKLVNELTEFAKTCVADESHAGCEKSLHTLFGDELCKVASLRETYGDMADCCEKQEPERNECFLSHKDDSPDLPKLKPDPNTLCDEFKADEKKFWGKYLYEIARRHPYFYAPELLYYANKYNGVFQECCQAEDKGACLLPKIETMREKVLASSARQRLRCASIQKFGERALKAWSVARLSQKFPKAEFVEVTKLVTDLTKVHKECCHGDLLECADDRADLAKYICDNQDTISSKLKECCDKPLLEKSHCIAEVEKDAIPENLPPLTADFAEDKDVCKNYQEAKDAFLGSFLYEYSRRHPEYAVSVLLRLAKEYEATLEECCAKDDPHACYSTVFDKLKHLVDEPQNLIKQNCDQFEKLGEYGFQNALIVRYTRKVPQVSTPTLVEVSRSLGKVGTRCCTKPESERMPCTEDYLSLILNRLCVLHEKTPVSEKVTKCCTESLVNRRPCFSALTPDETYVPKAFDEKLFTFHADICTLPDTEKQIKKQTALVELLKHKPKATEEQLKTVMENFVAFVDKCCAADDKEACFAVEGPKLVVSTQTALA
# [2] = small-molecule microarray binders of probe aXIP, primary screen, biochemical, NeuroSMM set, 635/667 nm fluorescence (AID 1119); details: higher = more signal, called active from +8 up or from −8 down;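 further: probe is the protein aXip251-270 applied at 1 µg/mL to compound-printed slides; binding of probe to printed compounds measured as 667 nm fluorescence plus signal to noise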
# [3] = small-molecule binders of probe aNOTCH3, primary screen, biochemical, small-molecule microarray, 635/667 nm fluorescence (AID 1120); details: higher = more signal;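 further: probe is a biotin-tagged antibody raised against NOTCH3 rather than NOTCH3 protein; score merges spot fluorescence near 667 nm with spot signal to noise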
# [4] = small-molecule binders of probe aNOTCH2, primary screen, biochemical, small-molecule microarray, 635/667 nm fluorescence (AID 1121); details: higher = more signal;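 further: score merges feature fluorescence read at 667 nm with its signal to noise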
# [5] = target: Carbonic anhydrase 2 (Homo sapiens) (UniProt P00918); assay: CAII small-molecule binders, profiling panel, biochemical, small-molecule microarray, Alexa647-labelled CAII (AID 1122); details: CAII-A647 binding fluorescence, higher = more signal
# [6] = COS7 lysate on small-molecule microarray, probe aHis, 635 nm (AID 1123); details: COS7 cell lysate, fluorescence, higher = more signal;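 further: z-score combines 667nm fluorescence intensity with signal-to-noise per printed compound spot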
# [7] = compound binding in COS7 lysate, probe aLAP1, primary screen, cell lysate, small-molecule microarray (AID 1124); details: probe aLAP1, fluorescence, higher = more signal;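 further: lysate comes from COS7 cells expressing LAP1 and is applied at 0.3 µg/mL; score merges spot fluorescence near 667 nm with signal-to-noise over triplicate slides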
# [8] = system: Sam68 (KHDRBS1); assay: Sam68 small-molecule binders, primary screen, biochemical, small-molecule microarray, 635 nm fluorescence (AID 1125); details: small-molecule microarray binding, higher = more signal;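 further: score merges 667 nm channel intensity with signal to noise over triplicate slides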
# [9] = system: Chordin-like protein 2 (CHRDL2); assay: CHRDL2 small-molecule binders, primary screen, biochemical, small-molecule microarray, 635 nm fluorescence (AID 1126); details: small-molecule microarray binding, fluorescence 635 nm; higher = more signal;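 further: printed compound slides probed with Chrdl2 protein at 4 µg/mL for 1 h at 4 C; score merges 667 nm emission intensity with signal to noise over three replicate slides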
# [10] = target: Concanavalin-A (Canavalia ensiformis) (UniProt P02866); assay: ConA small-molecule binders, primary screen, artefact control for SMM control protein annotation, biochemical, small-molecule microarray, Alexa647 label, 635 nm (AID 1127); details: ConA-A647 binding fluorescence, higher = more signal;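 further: z combines 667 nm emission intensity with signal-to-noise across three replicate slides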
# Chain of Concanavalin-A (Canavalia ensiformis) (P02866 whole entry, looked up): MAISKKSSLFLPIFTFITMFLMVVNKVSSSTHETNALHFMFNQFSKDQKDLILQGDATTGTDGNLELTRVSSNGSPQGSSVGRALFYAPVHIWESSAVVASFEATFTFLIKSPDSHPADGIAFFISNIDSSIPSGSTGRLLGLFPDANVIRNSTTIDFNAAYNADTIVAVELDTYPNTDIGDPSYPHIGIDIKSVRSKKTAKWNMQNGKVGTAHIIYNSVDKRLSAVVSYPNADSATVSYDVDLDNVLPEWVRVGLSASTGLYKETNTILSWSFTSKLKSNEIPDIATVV
Compound,composite z-score [1],composite Z-score [2],composite z-score [3],composite z-score [4],composite z-score [5],composite z-score [6],composite z-score [7],composite z-score [8],composite z-score [9],composite z-score [10]
O=C1N(Cc2ccccc2)c2ccccc2C[C@]12N=C(c1ccc(OCCCO)cc1)O[C@@H]2c1ccccc1,0.185,0.109 (inactive),0.0203,-0.161,0.529,1.86,0.274,0.48,0.441,1.02
COC(=O)[C@@H]1N=C(c2ccc(OCCCO)cc2)O[C@@H]1c1ccccc1,0.258,0.536 (inactive),-0.206,-0.104,0.7,0.387,-0.342,-0.826,-1.89,-0.324
CCCCCN1CC=CC23O[C@@H]4/C=C\CCCOC(=O)C4[C@H]2C(=O)N(C(C)CO)[C@@H]3C1=O (stereo not given in full),0.356,0.0199 (inactive),-0.427,-0.169,0.839,0.626,-0.0467,0.0008,-1.14,-0.734
CC1CC/C=C\[C@H]2OC34C=CCN(c5ccc6ccccc6c5)C(=O)[C@H]3N(CCCO)C(=O)[C@@H]4C2C(=O)O1 (stereo not given in full),-0.132,1.18 (inactive),-0.276,-0.16,0.574,-0.515,-0.701,-0.335,-1.77,-0.71
CC[C@@H]1O[Si](C(C)C)(C(C)C)c2c1cc(-c1cc(C)c(OC)c(C)c1)nc2-c1ccc(Oc2ccccc2)cc1,-0.145,-0.837 (inactive),-0.0967,-0.141,-0.272,0.133,-0.006,-0.807,-0.77,-0.0734
CC(=O)N1CC2(CC2)CC1c1ccccc1 (stereo not given),0.336,0.204 (inactive),0.77,0.172,0.671,1.88,0.562,0.913,0.0586,-0.0459
C=CCOC(=O)[C@@H]1[C@H]2C(=O)O[C@H](c3ccccc3)[C@H](c3ccccc3)N2[C@H](c2ccc(OCCOC(=O)[C@@H]3C[C@@H]4C(=O)N[C@@H](CCCC[N+](C)(C)C)C(=O)N4[C@@H]3c3ccc(O)cc3)cc2)[C@@]12C(=O)Nc1ccc(I)cc12,0.118,-0.0092 (inactive),0.0282,-0.084,0.473,1.92,0.417,1.29,0.841,0.756
C=CC[C@]1(C(=O)N2CCOCC2)COC(c2ccc(OCCCO)cc2)=N1,1.08,-0.275 (inactive),0.298,-0.13,0.777,3.27,1.6,1.28,0.191,1.16
O=C1O[C@H](c2ccccc2)[C@H](c2ccccc2)N2[C@H]1[C@@H](C(=O)O)[C@]1(C(=O)Nc3ccc(C#CCCO)cc31)[C@H]2c1ccccc1OCCO,0.713,-0.308 (inactive),-0.19,-0.124,0.729,0.676,0.681,0.794,-0.579,0.991
NCCCCCNC(=O)[C@@H]1C[C@@H]2C(=O)N[C@@H](CCCCN)C(=O)N2[C@@H]1c1ccc(O)cc1,-0.321,0.562 (inactive),0.353,-0.0162,0.635,2.38,0.103,1.3,1.38,1.15
C=CCNC(=O)[C@@H]1[C@H]2C(=O)O[C@H](c3ccccc3)[C@H](c3ccccc3)N2[C@H](c2ccccc2OCCO)[C@@]12C(=O)Nc1ccc(C#CCC(C(=O)OC)C(=O)OC)cc12,-0.0735,0.822 (inactive),0.514,0.283,0.648,1.66,1.62,1.27,-0.14,0.727
CCCCN1CC=CC23O[C@@H]4/C=C\CCC(C)OC(=O)C4[C@H]2C(=O)N(CCCO)[C@@H]3C1=O (stereo not given in full),-0.741,0.986 (inactive),-0.41,-0.171,0.283,-0.0462,0.359,-0.62,-1.38,0.12
Cc1ccc(NN2C(C(O)c3c(F)cccc3Cl)C=CC3C(=O)N(C4CCCCC4)C(=O)C32)cc1 (stereo not given),0.979,0.788 (inactive),0.102,0.174,0.489,2.38,-0.0134,1.25,-0.804,1.19
COC(=O)C/C=C/C[C@]1(O)C(=O)N(C)c2ccccc21,-0.475,-0.571 (inactive),0.212,-0.099,0.273,0.401,0.111,0.241,0.934,-0.556
O=C(NCCN1CCOCC1)[C@@H]1c2ccccc2C(=O)N(C2Cc3ccccc3C2)[C@H]1c1ccc(CO)cc1,0.268,-0.27 (inactive),-0.223,0.0129,0.498,0.866,1.77,1.01,-0.419,0.466
COc1cc(NN2C(C(O)c3ccc(N(C)C)cc3)C=CC3C(=O)N(c4ccccc4)C(=O)C32)cc(OC)c1OC (stereo not given),0.353,0.785 (inactive),0.448,0.0606,0.192,0.68,-0.196,0.913,-0.148,0.0693
[N-]=[N+]=Nc1ccccc1C[C@@]1(C(=O)N2CCOCC2)N=C(c2ccc(OCCCO)cc2)O[C@@H]1c1ccccc1,0.847,0.527 (inactive),0.457,-0.224,0.544,2.59,-0.235,1.32,-0.209,1.11
COC(=O)[C@@]1(Cc2ccccc2)[C@H]2c3cc(C(=O)N4CCCC4)n(CCc4ccccn4)c3C[C@H]2CN1C(=O)c1ccccc1,1.06,-1.17 (inactive),0.682,0.133,0.88,3.46,0.589,0.761,-0.607,0.606
CC(CO)N1C(=O)[C@@H]2[C@H]3C(=O)OCC=C[C@H]3OC23C=CCN(Cn2nnc4ccccc42)C(=O)[C@@H]13 (stereo not given in full),-0.779,0.6 (inactive),-0.256,-0.13,0.419,0.523,-0.199,-0.766,-0.851,-0.967
CC(C)[Si]1(C(C)C)OCc2cc(C3CC3)nc(-c3ccc(Oc4ccccc4)cc3)c21,-0.808,-0.26 (inactive),-0.177,-0.108,-0.204,0.0215,-0.238,-0.459,-0.368,-0.725
N[C@@H](Cc1ccccc1)C(=O)NCc1cn(Cc2ccccc2)nn1,-0.337,0.961 (inactive),-0.0656,-0.101,0.431,-0.276,-0.0884,-0.341,0.849,-0.0527
CS(=O)(=O)CCOC(=O)C1=CC(CCCO)=CC(c2ccc(CN3CCCC3)cc2)N(Cc2sc3ccccc3c2Cl)C=C1C(=O)OCCS(C)(=O)=O (stereo not given),1,1.14 (inactive),0.439,0.251,0.823,2.21,1.12,1.3,1.03,1.19
